PubChem BioAssay
Calls of active or inactive are those of the source.

Legend:
[1] = E. coli DRC41 culture turbidity changes, primary screen, E. coli filamentation inducer project, strain DRC41, OD650, 48 h (AID 1152);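 note: E. coli MC1000 strain DRC41 lacking acrAB efflux pump and sulA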; details: E. coli DRC41 (acrAB sulA), higher = more signal, called active from +8 up or from −8 down
[2] = small-molecule binders of probe aLefty1, primary screen, biochemical, small-molecule microarray, 635/667 nm fluorescence (AID 1153); details: higher = more signal;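 note: score merges spot fluorescence with signal-to-noise ratio from the scanned slide images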
[3] = PSAC antagonists in infected red cells, primary screen, cell-based, P. falciparum Indochina, OD700, 1 h (AID 1154); details: P. falciparum Indochina infected RBC osmotic lysis, higher = more signal, called active from +8 up or from −8 down
[4] = PSAC antagonists in infected red cells, primary screen, cell-based, P. falciparum Indochina, OD700, 2 h (AID 1155);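 note: lysis reports solute entry through the parasite surface anion channel PSAC; channel blockers reduce lysis of infected cells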; details: P. falciparum Indochina infected erythrocytes, osmotic lysis OD700; higher = more signal, called active from +8 up or from −8 down
[5] = osmotic lysis modulators in infected erythrocytes, primary screen, PSAC antagonist project, cell-based, P. falciparum Indochina, OD700, 3 h (AID 1156); details: higher = more signal, called active from +8 up or from −8 down
[6] = PSAC antagonists in infected red cells, primary screen, cell-based, P. falciparum Indochina, OD700, 18 h (AID 1157); details: P. falciparum Indochina infected erythrocytes, osmotic lysis OD700, 18 h; higher = more signal, called active from +8 up or from −8 down
[7] = modulators of S6 phosphorylation in cells, primary screen, cell-based, A549, cytoblot, luminescence, serum-stimulated (AID 1158); details: A549 phospho-S6 cytoblot, 5 h, higher = more signal;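 note: serum-stimulated A549 lung adenocarcinoma cells; signal is phosphorylated S6 detected by cytoblot immunostaining with HRP secondary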
[8] = target: NADPH oxidase 2 (Homo sapiens) (UniProt P04839); test: NOX2-dependent H2O2 signal modulators, primary screen, NOX inhibitor project, cell-based, HEK293-NOX2, PMA-stimulated, Amplex Red fluorescence (AID 1159); details: 45 min, higher = more signal, called active from +8 up or from −8 down; note: test concentration not given here
Chain of NADPH oxidase 2 (Homo sapiens) (P04839 whole entry, looked up): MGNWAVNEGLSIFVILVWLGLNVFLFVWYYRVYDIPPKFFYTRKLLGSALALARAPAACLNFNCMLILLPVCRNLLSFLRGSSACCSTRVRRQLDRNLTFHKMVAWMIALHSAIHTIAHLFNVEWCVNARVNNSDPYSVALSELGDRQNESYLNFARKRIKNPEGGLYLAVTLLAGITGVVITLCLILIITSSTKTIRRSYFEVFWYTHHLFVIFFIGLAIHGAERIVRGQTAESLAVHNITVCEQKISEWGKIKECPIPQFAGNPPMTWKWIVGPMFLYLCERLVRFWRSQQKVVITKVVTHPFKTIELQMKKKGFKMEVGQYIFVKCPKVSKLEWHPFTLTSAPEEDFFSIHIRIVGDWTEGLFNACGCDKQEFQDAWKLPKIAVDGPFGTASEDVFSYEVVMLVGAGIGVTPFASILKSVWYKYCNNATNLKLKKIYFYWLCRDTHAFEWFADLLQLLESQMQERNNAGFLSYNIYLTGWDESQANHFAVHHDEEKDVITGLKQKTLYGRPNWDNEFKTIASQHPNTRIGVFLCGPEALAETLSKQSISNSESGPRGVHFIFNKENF

[9] = target: NADPH oxidase 4 (Homo sapiens) (UniProt Q9NPH5); test: NOX4-dependent H2O2 signal modulators, primary screen, NOX inhibitor project, cell-based, HEK293-NOX4, tetracycline-induced, Amplex Red fluorescence (AID 1160); details: 45 min, higher = more signal, called active from +8 up or from −8 down
Chain of NADPH oxidase 4 (Homo sapiens) (Q9NPH5 whole entry, looked up): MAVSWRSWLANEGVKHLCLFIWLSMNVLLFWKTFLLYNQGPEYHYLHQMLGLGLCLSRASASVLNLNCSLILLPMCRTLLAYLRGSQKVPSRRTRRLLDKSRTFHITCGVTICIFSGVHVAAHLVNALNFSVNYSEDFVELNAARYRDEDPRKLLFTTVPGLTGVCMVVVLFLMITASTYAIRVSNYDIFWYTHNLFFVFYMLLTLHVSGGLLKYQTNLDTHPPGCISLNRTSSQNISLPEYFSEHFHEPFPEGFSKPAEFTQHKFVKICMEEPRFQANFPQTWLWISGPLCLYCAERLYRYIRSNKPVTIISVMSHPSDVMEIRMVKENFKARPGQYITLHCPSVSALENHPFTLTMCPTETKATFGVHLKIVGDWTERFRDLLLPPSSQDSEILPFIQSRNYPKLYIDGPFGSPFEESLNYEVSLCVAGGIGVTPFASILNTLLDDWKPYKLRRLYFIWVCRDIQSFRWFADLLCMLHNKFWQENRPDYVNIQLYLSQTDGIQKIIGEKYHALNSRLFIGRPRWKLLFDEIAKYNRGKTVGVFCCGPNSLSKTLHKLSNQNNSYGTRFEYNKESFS

[10] = target: NADPH oxidase 5 (Homo sapiens) (UniProt Q96PH1); test: NOX5-dependent H2O2 signal modulators, primary screen, NOX inhibitor project, cell-based, HEK293-NOX5, Amplex Red fluorescence (AID 1161); details: HEK293-NOX5, ionomycin, 45 min, higher = more signal
Chain of NADPH oxidase 5 (Homo sapiens) (Q96PH1 whole entry, looked up): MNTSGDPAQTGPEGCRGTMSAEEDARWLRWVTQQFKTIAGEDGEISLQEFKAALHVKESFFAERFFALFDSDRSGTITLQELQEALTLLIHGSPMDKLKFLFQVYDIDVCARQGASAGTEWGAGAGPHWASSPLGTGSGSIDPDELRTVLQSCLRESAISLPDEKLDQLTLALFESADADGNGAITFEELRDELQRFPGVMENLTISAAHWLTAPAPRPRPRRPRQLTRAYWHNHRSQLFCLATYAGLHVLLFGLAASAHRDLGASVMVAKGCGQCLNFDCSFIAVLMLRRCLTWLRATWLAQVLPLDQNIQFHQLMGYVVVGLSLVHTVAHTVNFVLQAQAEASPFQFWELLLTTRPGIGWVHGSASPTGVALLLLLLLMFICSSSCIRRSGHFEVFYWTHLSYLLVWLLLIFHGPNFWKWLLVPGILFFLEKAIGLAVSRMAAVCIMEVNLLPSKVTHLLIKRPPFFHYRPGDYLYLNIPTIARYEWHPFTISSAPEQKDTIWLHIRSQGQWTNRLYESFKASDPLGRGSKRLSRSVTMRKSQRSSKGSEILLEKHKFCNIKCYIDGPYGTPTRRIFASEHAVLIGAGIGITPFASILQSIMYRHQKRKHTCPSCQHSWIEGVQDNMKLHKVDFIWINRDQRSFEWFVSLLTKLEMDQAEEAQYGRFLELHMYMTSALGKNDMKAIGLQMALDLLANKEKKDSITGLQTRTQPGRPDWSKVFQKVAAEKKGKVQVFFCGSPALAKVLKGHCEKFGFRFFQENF

| Structure (SMILES) | z-score [1] | composite z-score [2] | z-score [3] | z-score [4] | z-score [5] | z-score [6] | z-score [7] | z-score [8] | z-score [9] | z-score [10] |
| --- | --- | --- | --- | --- | --- | --- | --- | --- | --- | --- |
| NC(=O)NCC#Cc1ccc2c(c1)[C@]1(C(=O)N2)[C@H](c2ccccc2OCCO)N2[C@H](c3ccccc3)[C@H](c3ccccc3)OC(=O)[C@H]2[C@@H]1C(=O)N1CCCCCCC1 | 1.01 (inactive) | 2.71 | 1.71 (inactive) | 0.786 (inactive) | 1.19 (inactive) | 0.443 (inactive) | -0.281 | 1.87 (inactive) | 0.893 (inactive) | 0.768 |
| Cc1c(NC(=O)/C(C#N)=C/C=C/c2ccccc2)c(=O)n(-c2ccccc2)n1C | 0.813 (inactive) | -0.213 | 1.96 (inactive) | 0.379 (inactive) | 0.0643 (inactive) | 0.205 (inactive) | -0.25 | -0.328 (inactive) | 0.0418 (inactive) | 0.649 |
| C=C(CCCC)C(=O)CC[C@H](OC(C)=O)c1ccc(CO)o1 | 0.33 (inactive) | 0.929 | 2.26 (inactive) | -0.43 (inactive) | 0.25 (inactive) | -1.8 (inactive) | 0.612 | 0.184 (inactive) | 0.209 (inactive) | -1.32 |
| C=CCOC(=O)[C@H]1[C@@H]2C(=O)O[C@@H](c3ccccc3)[C@@H](c3ccccc3)N2[C@@H](c2ccc(OCCOC(=O)[C@H]3C[C@H]4C(=O)N[C@@H](CCCC[N+](C)(C)C)C(=O)N4[C@H]3c3ccc(O)cc3)cc2)[C@]12C(=O)Nc1ccccc12 | 0.0787 (inactive) | 0.206 | -2.12 (inactive) | -1.12 (inactive) | 0.857 (inactive) | -1.95 (inactive) | -0.327 | 2.39 (inactive) | 0.928 (inactive) | 0.96 |
| O=C1OCC=C[C@H]2OC34C=CCN(c5ccc(Cl)cc5)C(=O)[C@H]3N(CCCO)C(=O)[C@@H]4[C@@H]12 (stereo not given in full) | 0.657 (inactive) | -0.128 | 0.204 (inactive) | -0.531 (inactive) | -0.172 (inactive) | -1.41 (inactive) | 0.808 | 0.846 (inactive) | -0.895 (inactive) | 2.6 |
| C=CCN1C(=O)[C@@]2(O[C@@H](CCO)[C@H]([Si](C)(C)c3ccc(OC)cc3)[C@H]2C)c2cc(NC(C)=O)ccc21 | -0.149 (inactive) | 0.0429 | 23.7 (active) | 8.14 (active) | 0.502 (inactive) | 1.26 (inactive) | 0.0792 | -1.07 (inactive) | -0.0526 (inactive) | -0.391 |
| CCOC(=O)C1=C[C@@H](C(C)(C)C)N(S(=O)(=O)c2ccc(C)cc2)[C@H]1c1ccc(Cl)c(Cl)c1 | -1.27 (inactive) | 0.157 | 1.92 (inactive) | 1.15 (inactive) | -0.335 (inactive) | 0.659 (inactive) | -0.359 | -0.739 (inactive) | 0.0493 (inactive) | 0.263 |
| COC(=O)[C@@]1(Cc2ccc(F)cc2)[C@H]2c3cc(C(=O)N(C)C)n(Cc4ccccn4)c3C[C@H]2CN1C(=O)c1ccccc1 | -1.37 (inactive) | 1.13 | 0.755 (inactive) | -0.692 (inactive) | 0.336 (inactive) | -1.68 (inactive) | 0.388 | 0.467 (inactive) | 1.2 (inactive) | -2.82 |
| O=C1[C@H]2C=C(Br)[C@H](C[C@@H]2OCCOCCO)[C@@]12CO2 | -0.927 (inactive) | -0.276 | 0.658 (inactive) | 0.276 (inactive) | -0.0195 (inactive) | 0.0588 (inactive) | -0.391 | 1.36 (inactive) | 0.561 (inactive) | 0.0214 |
| O=C(N1CCCCC1)[C@]1(CCS(=O)(=O)c2ccccc2)N=C(c2ccc(OCCCO)cc2)O[C@@H]1c1ccccc1 | -0.725 (inactive) | 1.17 | 27.2 (active) | 19.5 (active) | 2.02 (inactive) | -0.192 (inactive) | 1.54 | -2.96 (inactive) | -1.7 (inactive) | -1.94 |
| Cc1cc(C)c(C(O)C2C=CC3C(=O)NC(=O)C3N2Nc2ccccn2)c(C)c1 (stereo not given) | -1.14 (inactive) | 0.469 | 1.02 (inactive) | 0.742 (inactive) | -0.0209 (inactive) | 1.07 (inactive) | -1.25 | -1.49 (inactive) | -1.33 (inactive) | -2.12 |
| C=CCC(OC(C)=O)[C@@H]1[C@@H](N(Cc2ccc(-c3ccccc3)cc2)C(=O)c2ccc(C)cc2)c2cc(OCCCO)ccc2N1C(=O)Cc1ccc(OC)cc1 (stereo not given in full) | 2.25 (inactive) | -0.0937 | 0.398 (inactive) | -1.46 (inactive) | -0.774 (inactive) | -1.43 (inactive) | 1.52 | -0.137 (inactive) | 1.01 (inactive) | 2.57 |
| OCCCc1cc[n+](Cc2cccc(OC(F)(F)F)c2)cc1 | -0.123 (inactive) | 0.363 | 0.514 (inactive) | 0.816 (inactive) | 1.54 (inactive) | 0.916 (inactive) | 0.211 | 0.972 (inactive) | -0.285 (inactive) | 0.384 |
